About 79,000 compounds went through this panel and 15% of them were active in at least one assay; those are over-represented in the sample as a whole. Values without a mark were called inactive. Calls of active or inactive are those of the source. Cut-off read from the data, not from the text of the source: active = growth inhibition above about 70%; inactive = the rest.
Experiments:
[1] = NCI Yeast Anticancer Drug Screen. Data for the rad50 strain (AID 155);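 note: 0% = growth of vehicle-only cultures of the same strain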; details: S. cerevisiae rad50 strain growth inhibition, active compounds read high
Outline: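 Inhibition values express reduced yeast growth in compound-treated cultures relative to vehicle-treated controls.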

[2] = NCI Yeast Anticancer Drug Screen. Data for the mec2-1 strain (AID 157); details: S. cerevisiae mec2-1 strain, active compounds read high
Outline: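 Readout is yeast growth inhibition, normalised to vehicle-treated controls, in the mec2-1 strain exposed to compound.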

[3] = NCI Yeast Anticancer Drug Screen. Data for the sgs1 mgt1 strain (AID 161);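 note: 0% = growth of cultures given vehicle only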; details: S. cerevisiae sgs1 mgt1 strain, active compounds read high
Outline: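 This yeast growth screen uses a strain with defined DNA-repair lesions; compound-treated growth is compared with vehicle-treated growth.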

[4] = NCI Yeast Anticancer Drug Screen. Data for the cln2 rad14 strain (AID 165);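 note: 0% = growth equal to vehicle treated cultures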; details: S. cerevisiae cln2 rad14 strain, active compounds read high
Outline: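 Relative to vehicle controls, growth inhibition of compound-treated cln2 rad14 yeast was recorded.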

[5] = NCI Yeast Anticancer Drug Screen. Data for the bub3 strain (AID 167); details: S. cerevisiae bub3 mutant strain, active compounds read high
Outline: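 Steps: expose the mutant yeast strain to compound; grow alongside vehicle-treated cultures; measure growth; express inhibition against the vehicle cultures.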

[6] = NCI Yeast Anticancer Drug Screen. Data for the mlh1 rad18 strain (AID 175); details: S. cerevisiae mlh1 rad18 strain growth inhibition, active compounds read high
Outline: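 Test agents were incubated with a yeast strain of defined genotype (DNA damage repair defect). Inhibition of growth was derived by comparison with vehicle-exposed cultures.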

[7] = at 5.0 µM (retest, dose inferred, filed as 0.5)
[8] = at 50.0 µM (retest, dose inferred, filed as 5.0)

SMILES	growth inhibition [1, 7]	growth inhibition [1, 8]	growth inhibition ([1]; at 50.0 µM)	growth inhibition [2, 7]	growth inhibition [2, 8]	growth inhibition ([2]; at 50.0 µM)	growth inhibition [3, 7]	growth inhibition [3, 8]	growth inhibition ([3]; at 50.0 µM)	growth inhibition [4, 7]	growth inhibition [4, 8]	growth inhibition ([4]; at 50.0 µM)	growth inhibition [5, 7]	growth inhibition [5, 8]	growth inhibition ([5]; at 50.0 µM)	growth inhibition [6, 7]	growth inhibition [6, 8]	growth inhibition ([6]; at 50.0 µM)
CCN1CCC(O)(c2ccc(Cl)c(Cl)c2)C(C(=O)c2ccc(Cl)c(Cl)c2)C1 (configuration not stated)	75% (active)	99% (active)	99.7% (active)	57%	100% (active)	99.6% (active)	78% (active)	99% (active)	99.7% (active)	60%	99% (active)	98.9% (active)	71% (active)	98% (active)	98.8% (active)	54%	99% (active)	99.6% (active)
O=C(O)C(O)(c1ccccc1)C1(O)CCCCC1 (configuration not stated)	-147%	-173%	1.7%	-47%	-54%	7.95%	-53%	-64%	17.2%	-54%	-61%	3.15%	-64%	-83%	-3.65%	-114%	-127%	50.3%
CC1(C)CCC(C)(C)c2cc(Cl)c(O)cc21	4%	1%	97.8% (active)	4%	2%	99.2% (active)	4%	2%	52.5%	5%	4%	96.6% (active)	3%	9%	98.8% (active)	-1%	-4%	97.2% (active)
C1CC[N-]CC1.CC(=N\O)/C(C)=N/O.CC(=N\O)/C(C)=N/O.OC1[CH-]CCCC1.[Co+2]	22%	20%	23.9%	5%	16%	-1.95%	28%	25%	13.9%	17%	28%	76% (active)	13%	13%	-5.4%	17%	35%	30.9%
CCCCCCCCCCCCNCCc1ccccc1	99% (active)	99% (active)	98.2% (active)	99% (active)	98% (active)	98.8% (active)	99% (active)	98% (active)	98.9% (active)	99% (active)	98% (active)	98% (active)	99% (active)	98% (active)	98.2% (active)	99% (active)	98% (active)	98.8% (active)
S=C(S)N1CCOCC1	62%	94% (active)	-11.9%	50%	84% (active)	28.1%	37%	82% (active)	42.7%	-2%	75% (active)	-23.9%	45%	86% (active)	98.3% (active)	60%	88% (active)	19.5%
CCC[CH2][Sn]1([CH2]CCC)[O]CC(c2ccccn2)C[O]1	36%	98% (active)	87.2% (active)	28%	98% (active)	90.7% (active)	34%	98% (active)	88.2% (active)	21%	97% (active)	89.5% (active)	37%	99% (active)	89% (active)	44%	98% (active)	87.4% (active)
Oc1ccc([Te]CCNCC[Te]c2ccc(O)cc2)cc1	58%	58%	40.8%	37%	37%	0.3%	40%	40%	16.1%	13%	13%	48.3%	29%	29%	30.9%	36%	36%	71.5% (active)
Oc1c(Cl)cc(Cl)cc1Cl	-1%	94% (active)	86.5% (active)	-6%	67%	78% (active)	-1%	64%	94.8% (active)	-8%	55%	54.9%	-13%	90% (active)	78.5% (active)	-5%	94% (active)	95.8% (active)
